Measurements from ChEMBL document CHEMBL1961873, “Compounds: GSK PKIS; Assays: Nanosyn kinase panel” (2012).

Experiments:
[1] = target: Mitogen-activated protein kinase 3 (Homo sapiens) (UniProt P27361); settings: at 1 µM;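 further: values are mean percent inhibition of MAPK3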
[2] = target: SRSF protein kinase 3 (Homo sapiens) (UniProt Q9UPE1); settings: at 0.1 µM
[3] = target: SRSF protein kinase 3 (Homo sapiens) (UniProt Q9UPE1); settings: at 1 µM
[4] = target: Mitogen-activated protein kinase 14 (Homo sapiens) (UniProt Q16539); settings: at 0.1 µM
[5] = target: Mitogen-activated protein kinase 14 (Homo sapiens) (UniProt Q16539); settings: at 1 µM
[6] = target: Mitogen-activated protein kinase 11 (Homo sapiens) (UniProt Q15759); settings: at 0.1 µM
[7] = target: Mitogen-activated protein kinase 11 (Homo sapiens) (UniProt Q15759); settings: at 1 µM
[8] = target: T1, Mitogen-activated protein kinase 13 (Homo sapiens) (UniProt O15264); settings: at 0.1 µM
T1 sequence (whole entry): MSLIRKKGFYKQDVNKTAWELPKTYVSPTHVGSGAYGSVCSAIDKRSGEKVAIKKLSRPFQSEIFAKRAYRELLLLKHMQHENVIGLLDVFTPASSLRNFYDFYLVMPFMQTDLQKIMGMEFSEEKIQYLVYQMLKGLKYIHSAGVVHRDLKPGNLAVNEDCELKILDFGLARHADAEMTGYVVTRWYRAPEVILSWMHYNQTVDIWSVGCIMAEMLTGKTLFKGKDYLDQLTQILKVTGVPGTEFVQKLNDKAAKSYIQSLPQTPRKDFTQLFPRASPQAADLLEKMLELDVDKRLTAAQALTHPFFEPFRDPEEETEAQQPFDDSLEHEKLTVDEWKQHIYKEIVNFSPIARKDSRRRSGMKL

[9] = target: T1, Mitogen-activated protein kinase 13 (Homo sapiens); settings: at 1 µM
[10] = target: T2, Mitogen-activated protein kinase 12 (Homo sapiens) (UniProt P53778); settings: at 0.1 µM
T2 sequence (whole entry): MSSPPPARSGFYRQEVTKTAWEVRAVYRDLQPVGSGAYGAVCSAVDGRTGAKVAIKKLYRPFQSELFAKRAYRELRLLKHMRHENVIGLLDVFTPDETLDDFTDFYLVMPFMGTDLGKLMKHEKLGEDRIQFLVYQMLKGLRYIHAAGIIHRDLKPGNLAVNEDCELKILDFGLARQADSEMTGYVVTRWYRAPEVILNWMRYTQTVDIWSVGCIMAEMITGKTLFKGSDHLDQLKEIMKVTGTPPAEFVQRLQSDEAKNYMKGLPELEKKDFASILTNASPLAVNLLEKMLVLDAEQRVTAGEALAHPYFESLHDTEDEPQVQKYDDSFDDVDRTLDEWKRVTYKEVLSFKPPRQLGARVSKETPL

[11] = target: T2, Mitogen-activated protein kinase 12 (Homo sapiens); settings: at 1 µM
[12] = target: SRSF protein kinase 1 (Homo sapiens) (UniProt Q96SB4); settings: at 0.1 µM
[13] = target: SRSF protein kinase 1 (Homo sapiens) (UniProt Q96SB4); settings: at 1 µM
[14] = target: Phosphatidylinositol 4,5-bisphosphate 3-kinase catalytic subunit alpha isoform (Homo sapiens) (UniProt P42336); settings: at 0.1 µM
[15] = target: Phosphatidylinositol 4,5-bisphosphate 3-kinase catalytic subunit alpha isoform (Homo sapiens) (UniProt P42336); settings: at 1 µM
[16] = target: T3, Phosphatidylinositol 4,5-bisphosphate 3-kinase catalytic subunit delta isoform (Homo sapiens) (UniProt O00329); settings: at 0.1 µM
T3 sequence (whole entry): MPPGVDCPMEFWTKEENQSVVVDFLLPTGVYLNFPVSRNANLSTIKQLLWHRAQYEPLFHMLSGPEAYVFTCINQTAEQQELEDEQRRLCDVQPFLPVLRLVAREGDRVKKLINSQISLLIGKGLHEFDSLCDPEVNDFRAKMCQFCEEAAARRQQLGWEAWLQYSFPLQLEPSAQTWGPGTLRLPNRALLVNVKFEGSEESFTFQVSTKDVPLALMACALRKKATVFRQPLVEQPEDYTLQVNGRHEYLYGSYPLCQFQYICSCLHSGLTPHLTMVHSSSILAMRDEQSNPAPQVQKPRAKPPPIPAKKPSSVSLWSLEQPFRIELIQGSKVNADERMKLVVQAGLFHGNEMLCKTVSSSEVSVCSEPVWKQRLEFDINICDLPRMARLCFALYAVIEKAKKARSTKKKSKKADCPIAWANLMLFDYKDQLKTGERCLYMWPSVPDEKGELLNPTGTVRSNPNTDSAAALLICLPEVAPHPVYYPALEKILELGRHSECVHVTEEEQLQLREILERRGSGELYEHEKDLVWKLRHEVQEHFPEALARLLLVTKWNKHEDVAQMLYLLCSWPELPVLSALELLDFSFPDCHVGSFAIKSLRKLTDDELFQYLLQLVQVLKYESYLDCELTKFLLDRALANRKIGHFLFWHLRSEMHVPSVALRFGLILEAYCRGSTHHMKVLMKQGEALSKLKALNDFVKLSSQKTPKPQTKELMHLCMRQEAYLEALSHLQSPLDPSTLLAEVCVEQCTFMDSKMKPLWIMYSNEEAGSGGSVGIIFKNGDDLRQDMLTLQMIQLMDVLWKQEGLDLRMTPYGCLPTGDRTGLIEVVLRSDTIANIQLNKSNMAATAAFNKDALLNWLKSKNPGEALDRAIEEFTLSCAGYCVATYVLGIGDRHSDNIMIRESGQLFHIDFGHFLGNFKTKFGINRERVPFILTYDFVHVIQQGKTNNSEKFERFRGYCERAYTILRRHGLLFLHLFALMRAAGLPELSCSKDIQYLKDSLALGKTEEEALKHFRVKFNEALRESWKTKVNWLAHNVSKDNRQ

[17] = target: T3, Phosphatidylinositol 4,5-bisphosphate 3-kinase catalytic subunit delta isoform (Homo sapiens); settings: at 1 µM
[18] = target: Phosphatidylinositol 4-kinase beta (Homo sapiens) (UniProt Q9UBF8); settings: at 0.1 µM
[19] = target: Phosphatidylinositol 4-kinase beta (Homo sapiens) (UniProt Q9UBF8); settings: at 1 µM
[20] = target: Sphingosine kinase 1 (Homo sapiens) (UniProt Q9NYA1); settings: at 0.1 µM;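 further: mean percent inhibition of SPHK1 activity, measured within the GSK PKIS screening panel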
Sphingosine kinase 1 (Homo sapiens), sequence (Q9NYA1 whole entry): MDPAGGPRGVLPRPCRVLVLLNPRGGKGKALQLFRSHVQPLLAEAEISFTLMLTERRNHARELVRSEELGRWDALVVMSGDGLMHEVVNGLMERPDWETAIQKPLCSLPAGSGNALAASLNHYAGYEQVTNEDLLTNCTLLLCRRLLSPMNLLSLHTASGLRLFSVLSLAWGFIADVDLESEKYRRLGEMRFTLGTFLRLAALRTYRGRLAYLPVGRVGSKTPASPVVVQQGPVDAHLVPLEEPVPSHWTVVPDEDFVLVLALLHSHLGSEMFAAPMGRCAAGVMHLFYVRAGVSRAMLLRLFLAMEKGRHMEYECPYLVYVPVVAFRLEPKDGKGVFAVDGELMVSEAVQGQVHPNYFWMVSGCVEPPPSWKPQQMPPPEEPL

SRSF protein kinase 1 (Homo sapiens), sequence (Q96SB4 whole entry, canonical isoform): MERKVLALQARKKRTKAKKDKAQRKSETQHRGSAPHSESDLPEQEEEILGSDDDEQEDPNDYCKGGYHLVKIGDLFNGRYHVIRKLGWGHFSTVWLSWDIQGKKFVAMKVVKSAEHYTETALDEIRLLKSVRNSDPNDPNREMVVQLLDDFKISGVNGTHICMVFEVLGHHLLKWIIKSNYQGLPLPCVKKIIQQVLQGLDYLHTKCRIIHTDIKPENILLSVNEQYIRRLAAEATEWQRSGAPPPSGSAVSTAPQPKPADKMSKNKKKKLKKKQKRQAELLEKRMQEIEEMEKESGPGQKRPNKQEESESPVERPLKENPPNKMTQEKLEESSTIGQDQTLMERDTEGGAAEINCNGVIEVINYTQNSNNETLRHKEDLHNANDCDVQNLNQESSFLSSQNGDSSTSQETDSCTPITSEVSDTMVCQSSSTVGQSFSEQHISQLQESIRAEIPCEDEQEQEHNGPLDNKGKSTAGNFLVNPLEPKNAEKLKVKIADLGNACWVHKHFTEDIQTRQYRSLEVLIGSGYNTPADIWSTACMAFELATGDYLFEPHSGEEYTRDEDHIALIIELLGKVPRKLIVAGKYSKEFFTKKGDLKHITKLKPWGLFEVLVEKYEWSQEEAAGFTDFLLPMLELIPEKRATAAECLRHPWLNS
Mitogen-activated protein kinase 11 (Homo sapiens), sequence (Q15759 whole entry): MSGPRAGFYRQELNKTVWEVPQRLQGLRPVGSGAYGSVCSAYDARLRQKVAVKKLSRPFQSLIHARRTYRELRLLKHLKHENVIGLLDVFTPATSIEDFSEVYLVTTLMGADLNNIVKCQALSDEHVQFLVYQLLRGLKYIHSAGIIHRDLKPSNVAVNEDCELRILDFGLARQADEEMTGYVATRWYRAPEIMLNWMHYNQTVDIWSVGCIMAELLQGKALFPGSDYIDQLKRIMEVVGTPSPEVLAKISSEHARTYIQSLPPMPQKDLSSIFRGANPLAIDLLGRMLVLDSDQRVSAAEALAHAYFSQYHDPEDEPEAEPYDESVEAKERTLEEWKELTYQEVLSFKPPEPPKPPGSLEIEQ
Mitogen-activated protein kinase 3 (Homo sapiens), sequence (P27361 whole entry): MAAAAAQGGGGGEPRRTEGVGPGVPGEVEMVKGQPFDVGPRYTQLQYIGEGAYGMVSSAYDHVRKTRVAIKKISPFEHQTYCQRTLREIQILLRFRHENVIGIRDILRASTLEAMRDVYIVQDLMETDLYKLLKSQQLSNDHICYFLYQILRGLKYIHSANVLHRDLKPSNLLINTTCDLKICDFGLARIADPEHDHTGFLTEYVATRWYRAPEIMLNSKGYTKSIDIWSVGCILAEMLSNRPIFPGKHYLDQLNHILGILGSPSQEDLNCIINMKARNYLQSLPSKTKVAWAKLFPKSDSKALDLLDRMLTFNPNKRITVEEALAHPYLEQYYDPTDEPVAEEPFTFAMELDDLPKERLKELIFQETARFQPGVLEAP
Phosphatidylinositol 4-kinase beta (Homo sapiens), sequence (Q9UBF8 2-816 limits assumed): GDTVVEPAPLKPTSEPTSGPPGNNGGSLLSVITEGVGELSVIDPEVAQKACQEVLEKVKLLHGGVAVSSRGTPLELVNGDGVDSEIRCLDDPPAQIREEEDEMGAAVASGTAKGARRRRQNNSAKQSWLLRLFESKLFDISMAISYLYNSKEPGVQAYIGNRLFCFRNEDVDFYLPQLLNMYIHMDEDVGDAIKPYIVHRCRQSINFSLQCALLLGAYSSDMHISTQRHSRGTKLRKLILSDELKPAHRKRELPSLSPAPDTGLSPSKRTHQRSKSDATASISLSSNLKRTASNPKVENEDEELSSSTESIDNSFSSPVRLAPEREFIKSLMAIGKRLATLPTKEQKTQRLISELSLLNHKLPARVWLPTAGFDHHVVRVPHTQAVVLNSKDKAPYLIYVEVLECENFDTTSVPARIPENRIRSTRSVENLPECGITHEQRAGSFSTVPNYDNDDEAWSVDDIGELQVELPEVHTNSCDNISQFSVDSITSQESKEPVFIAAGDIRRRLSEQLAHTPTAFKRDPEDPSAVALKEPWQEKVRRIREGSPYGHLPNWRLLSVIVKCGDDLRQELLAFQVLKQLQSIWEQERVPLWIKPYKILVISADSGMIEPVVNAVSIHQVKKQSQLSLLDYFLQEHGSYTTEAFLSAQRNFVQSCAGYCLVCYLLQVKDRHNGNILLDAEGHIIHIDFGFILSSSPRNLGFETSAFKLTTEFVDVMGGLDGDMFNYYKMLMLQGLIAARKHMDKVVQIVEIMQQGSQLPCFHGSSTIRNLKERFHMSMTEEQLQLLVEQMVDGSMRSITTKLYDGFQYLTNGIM
Mitogen-activated protein kinase 14 (Homo sapiens), sequence (Q16539 whole entry): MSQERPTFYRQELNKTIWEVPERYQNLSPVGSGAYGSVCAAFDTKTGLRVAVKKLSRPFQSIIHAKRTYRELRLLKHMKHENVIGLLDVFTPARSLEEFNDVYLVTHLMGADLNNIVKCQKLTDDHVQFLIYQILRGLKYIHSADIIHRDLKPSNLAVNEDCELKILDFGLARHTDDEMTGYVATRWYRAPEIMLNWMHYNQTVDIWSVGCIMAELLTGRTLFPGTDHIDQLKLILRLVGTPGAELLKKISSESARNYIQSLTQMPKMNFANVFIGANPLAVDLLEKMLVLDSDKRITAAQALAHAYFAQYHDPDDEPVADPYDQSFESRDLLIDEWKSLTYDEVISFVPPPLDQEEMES
SRSF protein kinase 3 (Homo sapiens), sequence (Q9UPE1 whole entry): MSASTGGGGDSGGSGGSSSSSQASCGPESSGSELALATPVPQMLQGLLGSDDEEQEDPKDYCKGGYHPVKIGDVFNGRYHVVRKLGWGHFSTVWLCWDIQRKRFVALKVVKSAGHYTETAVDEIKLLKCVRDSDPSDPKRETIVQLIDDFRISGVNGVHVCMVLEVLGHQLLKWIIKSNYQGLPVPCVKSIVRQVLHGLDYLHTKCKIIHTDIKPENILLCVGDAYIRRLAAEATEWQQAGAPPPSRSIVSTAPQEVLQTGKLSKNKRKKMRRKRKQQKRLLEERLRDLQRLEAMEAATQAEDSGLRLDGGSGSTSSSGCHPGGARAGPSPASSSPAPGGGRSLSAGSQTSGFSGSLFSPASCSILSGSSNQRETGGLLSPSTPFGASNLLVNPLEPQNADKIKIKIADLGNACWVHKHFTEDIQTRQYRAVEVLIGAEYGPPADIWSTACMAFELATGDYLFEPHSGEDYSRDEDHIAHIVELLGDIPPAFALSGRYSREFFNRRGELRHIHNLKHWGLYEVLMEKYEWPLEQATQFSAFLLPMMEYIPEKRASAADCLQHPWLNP
Phosphatidylinositol 4,5-bisphosphate 3-kinase catalytic subunit alpha isoform (Homo sapiens), sequence (P42336 whole entry, canonical isoform): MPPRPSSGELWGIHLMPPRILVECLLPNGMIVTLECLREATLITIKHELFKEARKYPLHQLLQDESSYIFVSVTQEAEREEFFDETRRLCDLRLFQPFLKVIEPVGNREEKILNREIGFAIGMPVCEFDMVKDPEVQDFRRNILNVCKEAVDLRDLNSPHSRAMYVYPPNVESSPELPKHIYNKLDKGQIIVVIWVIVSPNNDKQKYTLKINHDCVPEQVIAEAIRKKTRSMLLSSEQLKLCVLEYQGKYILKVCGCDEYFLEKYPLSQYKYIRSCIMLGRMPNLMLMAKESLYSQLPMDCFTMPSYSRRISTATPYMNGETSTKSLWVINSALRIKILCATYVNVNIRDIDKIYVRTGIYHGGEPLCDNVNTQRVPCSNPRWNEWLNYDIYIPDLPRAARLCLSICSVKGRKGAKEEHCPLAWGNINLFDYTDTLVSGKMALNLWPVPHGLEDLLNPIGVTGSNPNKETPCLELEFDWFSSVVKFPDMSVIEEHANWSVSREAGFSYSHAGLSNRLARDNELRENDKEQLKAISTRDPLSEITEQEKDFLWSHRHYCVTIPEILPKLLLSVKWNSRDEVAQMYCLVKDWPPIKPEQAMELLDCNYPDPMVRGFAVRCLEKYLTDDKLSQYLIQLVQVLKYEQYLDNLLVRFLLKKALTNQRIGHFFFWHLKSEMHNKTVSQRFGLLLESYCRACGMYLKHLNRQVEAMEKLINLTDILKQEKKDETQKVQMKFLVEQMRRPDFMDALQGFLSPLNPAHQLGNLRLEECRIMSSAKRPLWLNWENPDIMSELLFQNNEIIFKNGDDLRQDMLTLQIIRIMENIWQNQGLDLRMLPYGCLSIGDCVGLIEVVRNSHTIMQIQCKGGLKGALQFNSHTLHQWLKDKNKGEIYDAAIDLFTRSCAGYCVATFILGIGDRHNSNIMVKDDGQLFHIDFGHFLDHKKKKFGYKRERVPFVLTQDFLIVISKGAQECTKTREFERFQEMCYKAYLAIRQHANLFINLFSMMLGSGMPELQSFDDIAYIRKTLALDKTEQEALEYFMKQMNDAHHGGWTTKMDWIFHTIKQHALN

Row | Structure (SMILES) | inhibition [1] [%] | inhibition [2] [%] | inhibition [3] [%] | inhibition [4] [%] | inhibition [5] [%] | inhibition [6] [%] | inhibition [7] [%] | inhibition [8] [%] | inhibition [9] [%] | inhibition [10] [%] | inhibition [11] [%] | inhibition [12] [%] | inhibition [13] [%] | inhibition [14] [%] | inhibition [15] [%] | inhibition [16] [%] | inhibition [17] [%] | inhibition [18] [%] | inhibition [19] [%] | inhibition [20] [%]
1 | COc1cc(C)c(N(C)C(=O)CN(C)C)cc1Nc1nc(Nc2cccc(F)c2C(N)=O)c2cc[nH]c2n1 | 2.25 | 1.68 | 1.28 | -0.82 | 3.91 | 2.56 | 0.98 | 1 | 1.9 | 0.25 | 1.09 | -1.96 | -3.38 | 0.08 | -0.5 | 0.21 | 1.56 | 3.54 | 0.7 | 0.03
2 | COc1cc2ncn(-c3cc(OCc4ccccc4C(F)(F)F)c(C(C)=O)s3)c2cc1OC | 3.87 | -2.61 | 1.07 | 4.86 | 3.85 | 5.8 | 4.79 | 2.82 | 2.04 | 2.87 | 2.91 | -0.85 | -1.87 | 1.72 | 2.65 | 1.03 | 1.51 | 1.58 | -4.62 | -1.64
3 | CCS(=O)(=O)c1ccc(OC)c(Nc2ncc(-c3cccc(-c4ccccc4F)c3)o2)c1 | 0.15 | 0.74 | 1.45 | 5.17 | 8.57 | 0.03 | 4.77 | 3.85 | -0.94 | -2.59 | 0.18 | 0.1 | 2.33 | 1.85 | 2.73 | 2.24 | 5.89 | -1.01 | -4.05 | 4.17
4 | NS(=O)(=O)c1ccc(N/N=C2\C(=O)Nc3ccc(-c4cnco4)cc32)cc1 | 3.04 | -2.14 | -0.18 | 2.88 | 2.83 | 0.43 | 2.84 | 2.15 | 2.61 | 2.22 | 5.43 | -1.9 | -0.75 | 1.34 | -0.11 | 0.72 | -0.54 | 1.44 | 2.18 | -0.25
5 | O=C(Nc1ccc(Oc2ccc3[nH]c(NC(=O)c4ccccc4)nc3c2)cc1)Nc1cc(C(F)(F)F)ccc1F | 3.58 | 4.8 | 50.7 | 11.1 | 40 | 5.44 | 32.5 | 1.65 | 3.87 | -0.11 | 3.12 | -0.76 | 7.91 | 0.59 | 8.12 | -0.81 | 8.31 | 1.83 | -2.27 | 0.81
6 | COc1ccc(C2=C(N3CCc4ccccc43)C(=O)NC2=O)cc1 | 5.25 | 0.52 | 1.43 | 3.41 | 12.2 | 4.81 | 8.67 | -0.17 | 3.67 | 12 | 3.4 | -1.12 | 0.76 | 6.53 | 12.6 | 5.26 | 9.11 | 3.23 | -7.57 | 0.25
7 | CCC(=O)Nc1ccc(C)c(-c2ccc(C(=O)NCC3CC3)cc2)c1 | 1.57 | -1.41 | -1.57 | 20.1 | 62.9 | 6.54 | 36.8 | 3.68 | 3.22 | 2.95 | 4.44 | -3.31 | -2.74 | 2.7 | 0.64 | 0.57 | -0.59 | -0.74 | -0.15 | -3.42
